The supplement of paper PMC10981050
Where “and” joins values, the source holds several entries; their conditions need not be identical. Equal entries are not always repeated. Structures can show the parent of a compound that is named as a salt.

Tests used:
Experiment in all cases: cell viability relative to vehicle control; higher = less cytotoxic
Details in all cases: 10 µM
[1] = system: K562
How it was run: (§1)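 Each screen used CRISPR-edited mutant and wild-type clones from four leukaemia lines. Compounds were acoustically dispensed at a single 10 µM dose, and CellTiter-Glo luminescence was read after 48 h with the supernatant first removed. Viability was analysed in Genedata Screener and given as percent of the on-plate vehicle control.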

[2] = system: MARIMO
How it was run: as §1

[3] = system: MOLM14
How it was run: as §1

[4] = system: OCI-AML2
How it was run: as §1

Row | Structure (SMILES) | cell viability ([1]; SRSF2 genotype: SRSF2 P95H/wt) | cell viability ([1]; SRSF2 genotype: SRSF2 wt/wt) | cell viability ([2]; SRSF2 genotype: SRSF2 P95H/wt) | cell viability ([2]; SRSF2 genotype: SRSF2 wt/wt) | cell viability ([3]; SRSF2 genotype: SRSF2 P95H/wt) | cell viability ([3]; SRSF2 genotype: SRSF2 wt/wt) | cell viability ([4]; SRSF2 genotype: P95H/wt) | cell viability ([4]; SRSF2 genotype: wt/wt)
1 | COc1cc(O)c(C(=O)/C=C/c2ccccc2)c(OC)c1 [Flavokawain B] | 23.3% and 39% | 58% | 34.5% | 39% | 22.6% | 11.3% | 22.8% | 25.2%
2 | O=c1c(O)c(-c2ccc(O)c(O)c2)oc2cc(O)cc(O)c12 [Quercetin dihydrate (Sophoretin)] | 107% and 99.5% | 92.6% | 98.4% | 98% | 100% | 99.6% | 97.4% | 96.5%
3 | OC[C@H]1O[C@@H](Oc2ccc(O)cc2)[C@H](O)[C@@H](O)[C@@H]1O [Arbutin (Uva, p-Arbutin)] | 104% and 97.2% | 95.1% | 96.6% | 104% | 103% | 101% | 100% | 107%
4 | CC(C)n1ncnc1-c1cn2c(n1)-c1ccc(O[C@@H](C)C(N)=O)cc1OCC2 | 103% and 99.5% | 105% | 48.3% | 46.3% | 50.9% | 62.9% | 18.5% | 34.3%
5 | CCc1cccc2c3c([nH]c12)C(CC)(CC(=O)O)OCC3 (stereo not drawn) [Etodolac (Lodine)] | 99.4% and 101% | 92.6% | 89.7% | 96.5% | 93% | 97.8% | 86.8% | 93.7%
6 | O=C(CCCCCN1C(=O)c2cccc3cccc(c23)C1=O)NO [Scriptaid] | 1.69% and 12.5% | 11.4% | 4.53% | 4.11% | 0.6% | 0.53% | 0.32% | 0.98%
7 | CO[C@H]1C[C@@H]2CC[C@@H](C)[C@@](O)(O2)C(=O)C(=O)N2CCCC[C@H]2C(=O)O[C@H]([C@H](C)C[C@@H]2CC[C@@H](OCCO)[C@H](OC)C2)CC(=O)[C@H](C)/C=C(\C)[C@@H](O)[C@@H](OC)C(=O)[C@H](C)C[C@H](C)/C=C/C=C/C=C/1C [Everolimus (RAD001)] | 59.9% and 63.6% | 70.4% | 73.8% | 71.6% | 57.4% | 51.4% | 60% | 61.6%
8 | O=C(NCc1ccc(Oc2ccccc2)cc1)c1nc(-c2cc(Br)c(O)c(Br)c2)no1 | 77.6% and 72% | 66.7% | 80.5% | 91.8% | 59.8% | 84.5% | 88.4% | 81.9%
9 | Oc1ccc(OCc2ccccc2)cc1 [Monobenzone (Benoquin)] | 89.5% and 92.4% | 83.9% | 53.8% | 73% | 27.1% | 11.3% | 32.5% | 47.3%
10 | CCOC(=O)C1=C(N)Oc2ccc(Br)cc2C1C(C#N)C(=O)OCC (stereo not drawn) | 84.9% and 89.9% | 86.5% | 65.6% | 56% | 48.6% | 74.9% | 67.4% | 66%
11 | COC(=O)C1=C(C)NC(C)=C(C(=O)OCCN2CCN(C(c3ccccc3)c3ccccc3)CC2)C1c1cccc([N+](=O)[O-])c1 (stereo not drawn) [Manidipine dihydrochloride (CV-4093)] | 60.3% and 62.1% | 53.6% | 67.1% | 68.6% | 55.2% | 57.7% | 42.5% | 46.8%
12 | CN(C)CCCn1cc(C2=C(c3c[nH]c4ccccc34)C(=O)NC2=O)c2ccccc21 | 91.2% and 78.4% | 98.8% | 82.9% | 92% | 36.4% | 32.5% | 34% | 67.1%
13 | Cc1ncc([N+](=O)[O-])n1CCO [Metronidazole (Flagyl)] | 105% and 104% | 109% | 107% | 109% | 104% | 103% | 106% | 111%
14 | CC(C)n1c(=O)n(C)c2cnc3cc(F)c(-c4ccc(OCCCN5CCCCC5)nc4)cc3c21 | 71.3% and 72.9% | 75.9% | 60% | 61% | 30.9% | 32% | 32.7% | 37%
15 | CC/C=C(\C(=O)N[C@@H]1C(=O)N2C(C(=O)OCOC(=O)C(C)(C)C)=C(COC(N)=O)CS[C@H]12)c1csc(N)n1 [Cefcapene Pivoxil Hydrochloride] | 101% and 102% | 109% | 93.2% | 103% | 97.3% | 105% | 114% | 106%
16 | CN(C)Cc1cccc(N=C(c2ccccc2)c2c(O)[nH]c3cc(C(=O)N(C)C)ccc23)c1 | 88.8% and 90.6% | 79.6% | 60.9% | 63.4% | 38.4% | 31.6% | 38.5% | 36.2%
17 | CC(C)=C[C@H]1C[C@](C)(O)[C@@H]2[C@H]3CC[C@@H]4[C@@]5(C)CC[C@H](O[C@@H]6OC[C@H](O)[C@H](O[C@@H]7O[C@H](CO)[C@@H](O)[C@H](O)[C@H]7O[C@@H]7OC[C@@H](O)[C@H](O)[C@H]7O)[C@H]6O[C@@H]6O[C@@H](C)[C@H](O)[C@@H](O)[C@H]6O)C(C)(C)[C@@H]5CC[C@@]4(C)[C@@]34CO[C@@]2(C4)O1 [Jujuboside B] | 117% and 106% | 102% | 108% | 113% | 107% | 106% | 97.2% | 108%
18 | CC(=O)S[C@@H]1CC2=CC(=O)CC[C@]2(C)[C@H]2CC[C@@]3(C)[C@@H](CC[C@@]34CCC(=O)O4)[C@H]12 [spironolactone] | 87.8% and 90.2% | 89.7% | 78.3% | 84.5% | 90.1% | 91.5% | 90.6% | 97.9%

Row | Structure (SMILES) | cell viability ([1]; SRSF2 genotype: SRSF2 P95H/wt) | cell viability ([1]; SRSF2 genotype: SRSF2 wt/wt) | cell viability ([2]; SRSF2 genotype: SRSF2 P95H/wt) | cell viability ([2]; SRSF2 genotype: SRSF2 wt/wt) | cell viability ([3]; SRSF2 genotype: SRSF2 P95H/wt) | cell viability ([3]; SRSF2 genotype: SRSF2 wt/wt) | cell viability ([4]; SRSF2 genotype: P95H/wt) | cell viability ([4]; SRSF2 genotype: wt/wt)
19 | O.O.O.O.O.O.O.[Cl][La]([Cl])[Cl] [Lanthanum(III) chloride heptahydrate] | 107% and 102% | 102% | 109% | 114% | 107% | 104% | 99.2% | 99.4%
20 | CCCCCCCCCCCCCCCC(=O)OC [Methyl palmitate] | 103% and 99.7% | 100% | 99% | 92.7% | 103% | 97.7% | 102% | 98.1%
21 | C=C1CC[C@@H]2[C@](C)(COC(=O)CCC(=O)O)[C@H](OC(=O)CCC(=O)O)CC[C@@]2(C)[C@@H]1/C=C/C1=CCOC1=O [Dehydroandrographolide Succinate Potasium Sa] | 105% and 103% | 105% | 105% | 101% | 99.1% | 105% | 109% | 104%
22 | C[C@@](Cc1ccc(O)c(O)c1)(NN)C(=O)O [Carbidopa] | 103% and 92.2% | 101% | 92.1% | 98.2% | 93.3% | 98.4% | 93.9% | 107%
23 | CN1CCN(c2ccc3nc(-c4c(N)c5c(F)cccc5[nH]c4=O)[nH]c3c2)CC1 [Dovitinib Dilactic acid (TKI258 Dilactic aci] | 6.48% and 13.2% | 8.9% | 10.8% | 12.8% | 0.16% | 0.07% | 0.15% | 0.51%
24 | COCCOc1cnc2ccn([C@H](C)c3nnc4c(F)cc(-c5cnn(C)c5)cn34)c(=O)c2c1 | 86.5% and 87.1% | 85.7% | 86.8% | 94.3% | 96.7% | 93.5% | 82% | 85.9%
25 | CCN(CC)c1ccc(C=NNC(=O)c2ccc(O)cc2)cc1 | 46.8% and 47.9% | 51.9% | 53.8% | 52.2% | 56.2% | 49.9% | 70.1% | 69.3%
26 | C[C@]12CC[C@H](O)CC1=CC[C@@H]1[C@@H]2CC[C@]2(C)C(n3cnc4ccccc43)=CC[C@@H]12 [Galeterone (TOK-001)] | 83% and 93.4% | 95.7% | 77.5% | 81.9% | 88.2% | 97.8% | 80.3% | 80.1%
27 | CC(C)=CCOc1ccc(/C=C/C(=O)c2ccc(OCC=C(C)C)cc2OCC(=O)O)cc1 [Sofalcone] | 100% and 101% | 107% | 105% | 101% | 84.9% | 94.5% | 106% | 118%
28 | CC(=O)OCC(=O)NCCCOc1cccc(CN2CCCCC2)c1 [Roxatidine acetate HCl] | 102% and 97.3% | 96.1% | 93.7% | 103% | 101% | 101% | 92% | 94.8%
29 | O=C(N[C@@H](c1ccccc1)[C@@H](O)C(=O)O)c1ccccc1 [N-Benzoyl-(2R,3S)-3-phenylisoserine] | 108% and 99.9% | 103% | 100% | 98.4% | 103% | 102% | 101% | 104%
30 | Cc1nc(Nc2ncc(C(=O)Nc3c(C)cccc3Cl)s2)cc(N2CCN(CCO)CC2)n1 [Dasatinib] | 21.5% and 39.8% | 27.1% | 68.1% | 61.3% | 40.3% | 35.1% | 31.8% | 40.6%
31 | Cc1ccc(C(C)C)cc2c(C)ccc1-2 [Guaiazulene] | 97.5% and 99% | 110% | 102% | 101% | 93.5% | 105% | 107% | 93.4%
32 | CCCCC(F)(F)[C@@]1(O)CC[C@H]2[C@@H](CC(=O)[C@@H]2CCCCCCC(=O)O)O1 [Lubiprostone] | 101% and 100% | 104% | 93.9% | 98% | 84.5% | 98.8% | 83.6% | 88%
33 | CC1=C(CSC(=S)N2CCCCC2)C(=O)c2ccccc2C1=O [PKM2 inhibitor(compound 3k)] | 3.74% and 0.42% | 8.02% | 0.75% | 0.85% | 0.19% | 0.21% | 0.2% | 1.51%
34 | c1ccc2[nH]c(-c3cscn3)nc2c1 [Thiabendazole] | 105% and 101% | 106% | 98.8% | 103% | 97.8% | 99% | 93.6% | 105%
35 | COc1cc2nccc(Oc3ccc(NC(=O)NC4CC4)c(Cl)c3)c2cc1C(N)=O [E7080 (Lenvatinib)] | 63.7% and 82.7% | 67.5% | 83.9% | 89.3% | 34.6% | 28.1% | 50.9% | 56.1%
36 | Cc1ccc2oc(=O)ccc2c1 [6-Methylcoumarin] | 99.5% and 87.8% | 91.3% | 97.3% | 98.6% | 95% | 101% | 91.1% | 107%
